Reference: the supplement of paper PMC3334620
The full ranking holds about 33,000 sequences; the median of “E-score (-0.5 to 0.5)” is about -8e-05, and the highest 2% start at about 0.23. For the sample, the highest values were picked, then their nearest neighbours and some sequences at random.

Target: T1, Nrg2 (UniProt P38082)
T1 sequence: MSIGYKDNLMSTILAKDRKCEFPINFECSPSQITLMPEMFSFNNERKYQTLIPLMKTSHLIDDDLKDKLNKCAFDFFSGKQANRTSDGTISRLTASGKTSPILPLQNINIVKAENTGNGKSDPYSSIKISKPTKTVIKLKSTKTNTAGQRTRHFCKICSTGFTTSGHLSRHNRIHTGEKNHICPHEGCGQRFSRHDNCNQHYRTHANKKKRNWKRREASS
Assay: PBM E-score (8-mer binding enrichment) (E-score (-0.5 to 0.5)); higher = stronger / more preferred TF binding
Conditions: protein concentration: 100 nM; construct: GST-full length
How it was run: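 Bound GST-tagged yeast transcription factors, applied at about 100-200 nM to double-stranded universal all-10-mer Agilent arrays, were detected with fluorescent anti-GST. Scans were normalised with masliner. A modified Wilcoxon-Mann-Whitney statistic, the E-score, was assigned to each ungapped eight-base word pooled with its reverse complement by the Universal PBM Analysis Suite.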

Sequence | PBM E-score
GAACTCGA | 0.0868
GCCGACAC | -0.0613
AACATAAT | 0.248
CGGCGCCG | 0.25
CTATCATA | 0.125
CAGAGCGC | -0.213
CTCCTGTA | -0.111
CCTCGTAC | 0.0199
CGCATTGC | 0.148
AGAAACAA | 0.258
GGAGGCAA | -0.141
GATAGCAA | 0.0872
GGACCCGA | 0.0929
CCTGAAGG | -0.0247
AGACCCTA | 0.148
CAATATTA | 0.154
ATCATAGA | 0.238
ATGTCCGA | -0.0732
CGCGACAA | 0.308
AAATTCGT | 0.235
ACCGATCG | -0.0446
CCTATATA | 0.0688
ACTTAGGG | 0.0512
ATTCAGGA | 0.117
TTAAATAA | 0.186

Sequence | PBM E-score
TCAGACAA | 0.0781
ATACATAA | 0.0727
CCAACGGG | 0.0593
GCGTGAGC | 0.142
CGATATAC | 0.113
GCGTCGTA | 0.0775
CTACTATA | 0.143
ACATAATC | 0.193
GACCCTTA | 0.321
TATGCAAA | -0.0899
TCCTATAA | -0.0317
AATCGGCG | 0.0404
ACCTTAGG | -0.191
GGGCGACA | -0.132
ATTATCGG | -0.142
GTAGGTAA | 0.00715
TTATTCAA | 0.029
GTACTACA | 0.191
ACAGCTGA | 0.0892
AGGCCACA | -0.149
AGCCTCGA | -0.0885
AAGCGATT | -0.0219
ACAACGGG | 0.243
CCGCGGTA | 0.119
GCAATAAC | 0.0808

Sequence | PBM E-score
ACCTTAGC | 0.025
GGTCTCGA | 0.0782
AATAAGAA | 0.233
CGACGAAA | 0.0993
ACCCCCTA | -0.391
AGGAAAAC | 0.151
AGATCAAC | 0.07
GTCCCACA | 0.0612
CATTTCCC | 0.201
CTACGTTC | -0.178
AATCCCCT | 0.0153
CAAATGAC | 0.0271
ATTTCCAC | 0.255
AACCTGTG | 0.0227
ACTAGGGC | -0.0479
AATCGCAG | 0.16
GATAAGAA | 0.0876
AATAAAGT | 0.252
AATTAGTA | 0.23
CGGGTCAA | -0.0478
CCCTGCAG | 0.26
AATTGGGG | -0.0654
AAACCCTA | 0.184
ATAGTAGA | 0.102
GACTGAAA | 0.0848

Sequence | PBM E-score
AATATTCC | 0.233
ATTTAGTC | 0.0158
GCAGGGTA | 0.164
ATGAATGG | 0.339
CATCATTA | 0.231
ACGCGCGT | 0.17
GCCGGACA | 0.0968
AAGTGCGG | 0.133
GGCATAGA | 0.0809
ACCCCTAT | 0.256
CTCGCGAA | -0.00662
CAAAAAAA | 0.245
GAGAGAAC | -0.0345
GCCCTGAA | 0.22
CACGCGGA | 0.234
ATAACATA | 0.123
ACCCGCTG | -0.133
AAGTATTA | 0.129
CTCTATTA | -0.105
ATGATCTC | 0.087
ATTCGGGG | 0.243
CTTTAATA | 0.125
AACGAGGC | -0.139
AGCCTCCC | -0.381
AAACCGCA | -0.0776

Sequence | PBM E-score
CACCCTGA | 0.201
ATTCATAG | 0.155
AGCGCGTC | -0.0322
CGGAACCA | 0.294
CCCAACTA | 0.174
ATGCCTGA | -0.126
CCCTGACA | 0.288
ATCGATAC | 0.133
ATCGCGAT | 0.271
CCGCGATA | 0.117
ATCGCGCA | -0.004
AACCCCAT | 0.07
CAAGGTCG | 0.00137
ATTCGGTA | 0.074
CATCGAAA | 0.0505
AAGGTCCG | -0.0532
CATTAAAA | 0.252
AGCGTCGA | 0.244
GGCGCCAA | 0.133
AGCGGATA | -0.042
ACACAGGC | 0.0691
CCGCGCGA | 0.202
GAGTCTGA | -0.0871
GCGGATAC | 0.0466
CTCGCTTA | 0.132

Sequence | PBM E-score
ACCCCCAG | -0.291
ATTTGTTC | 0.272
AATTCCCG | -0.0292
AAGACCCA | -0.181
ATTAATTC | 0.229
CTCGATAC | 0.245
AGTGAATC | 0.0226
CATTAAAC | 0.0682
AACCGCGG | 0.182
CTTGCAAC | 0.124
ACCAGAAC | 0.238
CCCCTGAA | 0.356
AATATAAA | 0.233
GGTCTGAC | 0.0413
GGTCAGGA | 0.244
ATAATCGA | 0.0835
CATACCAC | -0.0447
GCAAGATA | 0.229
GGATATTA | 0.147
TCCCTGCA | 0.25
CCGCTGCG | -0.14
AACGGCAA | 0.156
GTATATAC | 0.0119
ACATTAAA | 0.143
ACTTACCA | 0.00217

Sequence | PBM E-score
CTTACCAA | 0.069
AGGCGCCC | -0.0716
GCGCACAA | 0.195
AATAGTTC | 0.0571
GACCCCTA | 0.151
CACCGGGG | -0.413
GAGATATC | 0.282
GCAAACCA | 0.0737
AAATCCAC | 0.082
CTTGGTCA | 0.138
ATAATATA | 0.268
CCGAACAA | 0.0547
ATACATGC | -0.0508
AACAATCC | 0.241
CCGCGAAA | 0.0786
ATACAATC | -0.0431
ATATGATA | 0.249
CGTCGGTC | 0.00408
CGTTGACA | 0.00462
AGTATGAA | 0.254
GATTATAA | 0.207
GAGTTTCA | 0.00699
CATTGGTA | 0.0651
AAGGGACA | 0.137
ACATGGTA | -0.0687

Sequence | PBM E-score
CATGCAAA | 0.246
ACATAGAA | 0.157
ACACAGGG | 0.238
CGCGCGCC | 0.211
GGACCCCA | 0.236
CACCTATA | -0.032
CGGTCCAA | -0.224
AATATTAG | 0.256
AAATTATG | 0.106
AACAATAG | -0.124
ACGACTAT | 0.0778
GGATTCGA | -0.0125
GGTTCACA | 0.103
GGCAGAAC | 0.088
AAATCGCG | 0.233
CTTAGTTA | 0.0769
CTATCTAC | 0.00786
AGCCCTAG | -0.16
AAGATAGC | 0.0443
GGGCGTAC | 0.0663
ACCAACTC | -0.0268
ATATCGAT | 0.213
AATTTCAA | -0.0693
CCCTGAAC | 0.282
GAGTATCA | 0.00367

Sequence | PBM E-score
ACAGGGAC | 0.339
AAGTGAGC | -0.0445
ATTAGTGG | 0.15
CAAACCAC | -0.00637
CCGCCCCG | 0.309
GTGCATCA | 0.129
CAACAGGC | -0.129
CCCCTGAC | 0.235
GGTGGGGA | 0.265
GGGGACCC | 0.143
ATTGCAAA | 0.127
CGAATCAG | 0.122
CTTCGCGA | 0.0778
CCTCCTCC | -0.283
CGGATAAA | 0.234
CTGGAATC | -0.164
CACAGACA | 0.118
ACAGGGTC | 0.402
CAATTATG | 0.0379
CCAAGATA | 0.00687
GCCGTACC | -0.0541
ACAGGGAT | 0.295
AAAAGTCG | 0.0204
AATTCTAC | 0.231
CAATTCGC | 0.277

Sequence | PBM E-score
CGCCCGAG | 0.117
AGTTTCAT | 0.274
CCCTGTAC | 0.208
AATTTATA | 0.201
CCCCTGTA | 0.144
GAATATCA | 0.0654
ACTCCCGG | -0.0764
ATGCTCCA | 0.0544
ACTTGAGC | -0.295
ATGGGTAG | -0.13
CTCAGGGA | 0.319
CATCAGCG | -0.213
CATACCTA | -0.0293
CAGGCCAC | -0.141
CACAATAC | 0.173
TCAACGGA | -0.0313
AGAGCTAC | 0.00658
ATTCAGGC | 0.106
CCCGAAAA | 0.129
CGTCACAG | 0.282
GCTAGCAA | -0.0969
ACAACGGT | -0.0246
ACCTACAT | 0.00858
AGGGTTAC | -0.14
ACGGACGT | -0.169

Sequence | PBM E-score
AAAGATAG | -0.188
GATTAAAA | 0.157
AAACAAAA | 0.0254
GAGACGAA | -0.0342
CGGGGGTC | -0.342
AACGAAAG | -0.0319
GAACCCAA | 0.0482
TCGCGCGA | 0.138
ATAGGGTA | 0.17
ATTTACTA | 0.0988
CGAATACA | 0.0068
AATGAAGT | 0.23
GTGGAATA | -0.013
CACTGAAA | 0.0555
ATATACAA | 0.237
AGTAGATC | -0.0113
GTAATCGA | 0.154
CTCACAAC | 0.206
AGTGCTGA | -0.0594
GACCCTAC | 0.184
CTCGCGAG | 0.257
CGCTCGGC | 0.0597
AGTAGTTA | 0.0579
AAGCGCTA | 0.0465
ACAATACG | 0.0515

Sequence | PBM E-score
GTACGCAA | -0.131
AATGCAAC | 0.127
ACCAGAAG | -0.134
AACCCTGA | 0.385
CACGGCGA | 0.0616
CGGCCGCA | 0.0157
CGAGCTCG | 0.241
GACAAGAC | 0.154
CAGACAAC | 0.178
TCCGTGCA | 0.134
TGAATTAA | 0.273
AAGACAAC | 0.235
ACACTTCA | 0.103
AAGGGCCC | 0.347
GATAAAAA | -0.00426
CTATCCGA | -0.04
TGCTTGAA | 0.0462
ATACAGGC | -0.0144
AACTGCAG | -0.0636
CCCCTGAG | 0.176
AATTAATT | -0.112
ACGAATTG | 0.0986
CCCGCATA | 0.168
ATGTCGAA | 0.147
GCTGCACC | -0.0621

Sequence | PBM E-score
CGAACGGC | -0.0328
GCAGGGAC | 0.28
AAGACGTG | -0.0832
AGTATATA | 0.327
TGGGCCCA | 0.306
AATTGCAA | 0.0259
AGGGTCAT | 0.132
ACGGAAAA | 0.0488
AGCTAGCG | 0.00875
CACCGCGC | -0.0311
AACCCATT | 0.00038
CCGCGGGC | 0.0924
ATCGCGAC | 0.0998
CAGCAAGC | -0.226
CTTTTAAA | -0.168
ATTCGTCG | -0.00164
AAGGGACG | 0.207
CAATCGCC | 0.00157
AGCTTACA | 0.128
AGTATACG | 0.0367
GCTGAGCA | 0.0693
CTTAATGA | 0.0652
TACCCTAA | 0.107
TCAGAGCA | -0.0393
CACCTCAG | -0.11

Sequence | PBM E-score
CGGTCGAC | -0.0395
AACTTATA | 0.145
CGTGGGGA | 0.121
CGGGTCCC | -0.125
GAACACTA | 0.0307
ACTACAGA | 0.131
CTGTAACC | 0.108
ATTGAGAG | 0.0708
ATGTCCCA | -0.0945
GGGGTCAC | -0.0806
ACGGTCCG | -0.231
CAGTGAAC | 0.248
ATTGGCCA | 0.171
TAATATGA | 0.0376
AAGAGAAT | 0.231
CTGCGCGA | -0.0667
AGTATAAA | 0.194
ATTGCGAG | 0.0375
ACAAGAAT | 0.0779
